Screens as filed in PubChem BioAssay.
The list is not random: actives were taken first. Their share in the collection is about 11%.
15-hLO inh: 15-hLO (ALOX15) enzyme inhibition. purified 15hLO-1, xylenol orange hydroperoxide absorbance. Potency, µM (titrated, usually from 57.1 µM), for inactives: at the highest dose activity change, negative = inhibition, usual class: inhibitors. AID 887. hit rate 1.4% among 74,000. P16050; further: nearly all actives have a fitted effect of over 55% in size
Target sequence (P16050 whole entry, looked up): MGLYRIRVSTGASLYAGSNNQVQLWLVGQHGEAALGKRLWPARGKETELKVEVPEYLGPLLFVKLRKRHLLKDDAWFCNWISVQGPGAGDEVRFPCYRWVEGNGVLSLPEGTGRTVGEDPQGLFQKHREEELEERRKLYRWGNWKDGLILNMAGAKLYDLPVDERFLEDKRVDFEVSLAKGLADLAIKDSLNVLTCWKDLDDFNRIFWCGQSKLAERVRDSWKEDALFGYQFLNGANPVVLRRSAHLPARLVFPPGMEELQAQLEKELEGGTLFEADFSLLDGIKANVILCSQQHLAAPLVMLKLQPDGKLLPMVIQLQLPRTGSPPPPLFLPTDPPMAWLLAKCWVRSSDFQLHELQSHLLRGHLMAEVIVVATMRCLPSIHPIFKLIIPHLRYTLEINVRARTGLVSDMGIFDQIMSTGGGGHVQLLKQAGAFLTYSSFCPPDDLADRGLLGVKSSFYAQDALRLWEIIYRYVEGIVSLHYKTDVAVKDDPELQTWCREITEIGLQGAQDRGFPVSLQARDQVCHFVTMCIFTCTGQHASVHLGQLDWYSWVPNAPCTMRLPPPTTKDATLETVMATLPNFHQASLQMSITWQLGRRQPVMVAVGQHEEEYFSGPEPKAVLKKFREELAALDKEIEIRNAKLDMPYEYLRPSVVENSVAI
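Purified human 15hLO-1 (40 nM) in 25 mM Hepes pH 7.5, 0.01% Triton X-100, preincubated 15 min RT with compound, then 50 uM arachidonic acid for 6 min. Hydroperoxide read by ferrous/xylenol orange, 30 min; 573/405 nm absorbance ratio gave progress.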
Bst PK mod: alters activity of Bacillus stearothermophilus pyruvate kinase; purified pyruvate kinase, luminescence ATP production; ribose 5-phosphate activator present at AC10; Potency, µM; hit rate 1.2% among 51,000; AID 361; in the data active means potency below about 11 µM; inconclusive means mostly about 12 µM to 25 µM;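 the screen sought inhibitors and activators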;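 further: scaled between full activation by ribose 5 phosphate and full inhibition by luteolin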
ERK AVP block: blocks ERK signaling stimulated by vasopressin; HEK293-V1b, vasopressin-stimulated pERK AlphaScreen; Potency, µM (titrated, usually from 57.5 µM), without a hit: top-dose activity, negative = inhibition, usual class: inhibitors; hit rate 0.99% among 72,000; AID 995; further: nearly all actives have a fitted effect of over 55% in size
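Phosphorylated ERK1/2 detected via AlphaScreen bead proximity in lysates of V1b-expressing HEK293 cells given 25 nM vasopressin for 5 min after 30 min compound exposure (37 °C). AC50 from Hill equation; basal DMSO 0%, vasopressin 100%.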
FLuc inh: blocks Photinus pyralis firefly luciferase activity. purified firefly luciferase, luminescence, 8 min. Potency, µM (highest dose often 57.1 µM), for inactives: top-dose activity change, negative = inhibition, hits mostly inhibitors. hit rate 2.2% among 72,000; further: nearly all actives have a fitted effect of over 40% in size
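Substrate buffer containing 10 uM ATP (pH 7.2 imidazole, Mg2+, KCl, detergent, BSA) is dispensed, compound pinned in, then luciferase/luciferin detector mix added. After 8 min at ambient temperature, light output is measured.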
HADH2 inhib: HADH2 (human) dehydrogenase inhibition; recombinant HADH2, NADH fluorescence, beta-hydroxybutyryl-CoA; Potency, µM (top dose mostly 57.1 µM), for inactives: at the top dose activity change, negative = inhibition, most hits filed as inhibitors; hit rate 3.4% among 73,000; AID 886; further: nearly all actives have a fitted effect of over 60% in size
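E. coli-expressed His-tagged HADH2 tested at 20 nM in alkaline Tris buffer (pH 9.0); oxidation of 90 uM beta-hydroxybutyryl-CoA with 1 mM NAD+ tracked fluorimetrically for 4 min.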
HSD17B inhib: HSD17B dehydrogenase inhibition; Q99714; recombinant HSD17B10, NADH fluorescence kinetic; Potency, µM (top dose mostly 57.1 µM), for the others: top-dose activity change, negative = inhibition, hits mostly inhibitors; hit rate 7.6% among 75,000; AID 893;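 further: the protocol describes HADH2 (HSD17B10) and not the HSD17B4 of the title; nearly all actives have a fitted effect of over 70% in size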
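Activity followed as NADH fluorescence increase (ex 360, em 450 nm) every 30 seconds for 4 min, using final 90 uM beta-hydroxybutyryl CoA and 1 mM NAD+. Recombinant His-tagged enzyme, 20 nM, pH 9.0 Tris buffer, 15 min compound preincubation.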
* hit, by the source's call; i = inactive; ? = inconclusive; nt = not tested or not shown; ! = not active in a repeat; [ ] = remark or other dose. Unless noted, the call rests on the fitted dose curve; in most records, active means well fitted curve in the direction sought with a large enough effect; inconclusive means small, poorly fitted or top-dose-only effect, or another doubt; inactive means no such curve, though single readings can be large; an effect the other way counts as inactive or inconclusive. Unless noted, on the % scale 0 is the no-effect control and ±100 the full control effect; potency means the concentration at half of the fitted maximal effect.

SMILES | 15-hLO inh | Bst PK mod | ERK AVP block | FLuc inh | HADH2 inhib | HSD17B inhib
COCCn1c(=O)c(-c2ccc(Cl)cc2)nc2cncnc21 | ? | nt | -31% | 0%[11.4 µM] | 81% | 25µM*
Cc1cc(=O)oc2cc(O)c(CN(C)CC(=O)O)cc12 | 10%[11.4 µM] | nt | 0%[11.5 µM] | 4%[11.4 µM] | 3.2µM* | 3.2µM*
Nc1nc2sc3c(c2c(=O)s1)CCCC3 | 0.79µM* | ? | -2% | -21% | -10% | ?
COc1ccc(NC(=O)Nc2nccs2)cc1 | -2% | i | -17% | 13µM* | 5% | 6%
Cn1cccc1C(=O)N1CCC2(CCCN(c3ccc(-c4ccccc4)cc3)C2)CC1 | ? | nt | -11% | 1%[11.4 µM] | 18% | -22%
COC(=O)C1CCN(Cc2cc(=O)oc3cc(OC)ccc23)CC1 | 4% | >57 | 21% | -2% | -2% | -24%
c1ccc(CNc2ncncc2-c2ccc3c(c2)OCO3)cc1 | ? | nt | ? | 3%[2.29 µM] | ? | ?
COc1ccc(CCNC(=O)CCn2c(=O)[nH]c3cc(OC)c(OC)cc3c2=O)cc1OC | 1% | >57 | -6% | 0% | 6% | ?
Nc1nonc1N1CCCCC1 | -10% | >57 | 8% | 0% | 12% | 14%
CCOC(=O)N1CCC(NC(=O)C(CC(C)C)NC(=O)C2CCCCC2)CC1 (stereo not given) | 16µM* | >57 | 12% | 0% | 8% | 7%
COc1ccc2c(c1)c1c(n2C(C)=O)C(OC(C)=O)=NCC1 | -1% | >57 | -8% | 2% | -13% | 25µM*
CCCc1cc(C(N)=O)c(NC(=O)c2cc(C)on2)s1 | ? | >57 | -7% | -1% | 13µM* | -23%
CS(=O)(=O)Nc1cccc(-c2cncnc2-n2ccnc2)c1 | -27% | nt | ? | 2%[2.29 µM] | -22% | -4%
COC1=CC(=O)C[C@@H](C)[C@]12Oc1c(Cl)c(OC)cc(OC)c1C2=O | -9% | nt | 17% | nt | 32µM* | 20µM*
CC(=O)c1ccsc1B(O)O | -21% | nt | -19% | nt | -2% | 8%
CCCn1c(=NC(=O)c2ccncc2)c(C(=O)OCC)cc2c(=O)n3cccc(C)c3nc21 | -1% | >57 | 17% | 0% | 11% | ?
CCOC(=O)Cc1csc(NC(=O)c2c(-c3ccccc3)noc2C)n1 | -2%[11.4 µM] | nt | -3% | 0% | 9%[11.4 µM] | 1%
Nc1ncnc2c1nc(Sc1ccc(Cl)cc1)n2[C@@H]1O[C@H]2COP(=O)(O)O[C@@H]2[C@H]1O | -2% | nt | -17% | 4% | 7% | 4%
C=CCNS(=O)(=O)c1ncnc2nc[nH]c12 | -1%[11.4 µM] | nt | -7%[11.5 µM] | 1%[11.4 µM] | -3%[11.4 µM] | 2%[11.4 µM]
CN(Cc1ccco1)c1ccnc(-c2ccoc2)n1 | ? | nt | 0% | 1%[2.29 µM] | 3.2µM* | ?
Cc1cc(=O)oc2cc(OCC(O)CN3CCN(c4ccccc4)CC3)ccc12 (stereo not given) | 8% | >57 | ? | 1% | ? | 32µM*
CCn1c(SCC(=O)N2CCCC2)nnc1-c1ccc(S(=O)(=O)N2CCCCCC2)cc1 | -3% | >57 | -1% | 2% | 8% | 8%
C=CC(C)(O)CCCC(C)CCCC(C)CCCC(C)C (stereo not given) | 10µM* | nt | 9% | nt | -3% | -10%
CCOC(=O)Cc1c(C)c2c(C)nn(-c3ccccc3)c2oc1=O | -1% | >57 | -14% | 1% | -2% | 25µM*
CN(C(=O)c1cc2nc(-c3ccco3)cc(C(F)(F)F)n2n1)C1CCCCC1 | 10µM* | nt | nt | nt | -11% | ?
SMILES | 15-hLO inh | Bst PK mod | ERK AVP block | FLuc inh | HADH2 inhib | HSD17B inhib
O=C1CCCC=C1[C@@H](O)CCOCc1ccccc1 | 4%[11.4 µM] | nt | -15%[11.5 µM] | 0%[11.4 µM] | -9%[11.4 µM] | 5%[11.4 µM]
Cc1cc2cc3c(C)cc(=O)oc3c(C)c2o1 | -8% | nt | ? | 0%[25.5 µM] | 6%[25.6 µM] | 6%
c1ccc2c(c1)Cc1cc(CN3CCOCC3)ccc1-2 | -3% | nt | ? | 13µM* | -6% | -5%
CC1(C)NC(=O)N(CC(O)COc2ccc(-c3ccccc3)cc2)C1=O (stereo not given) | 15% | >57 | -18% | -3% | -3% | 8%
CCOC(=O)c1ccc(CC(=O)c2oc3cc(O)ccc3c2C)o1 | 20µM* | >57 | 1% | 0% | ? | 32µM*
CCCn1c(C)nc2c(N(CCOC)CCOC)nc(C)nc21 | -14% | nt | -3% | nt | -9% | 3%
CCN(CC)CCCN(Cc1cc2cc(OC)ccc2[nH]c1=O)C(=O)Nc1ccc(F)cc1 | -12% | i | 12% | 1% | -3% | ?
CCOc1ccc(CNc2ccc(N3CCCC3)cc2)cc1 | 3.2µM* | >57 | ? | -3% | -7% | -9%
COC(=O)c1sc(N2C(=O)C(O)=C(C(=O)c3ccc(C)o3)C2c2ccc(F)cc2)nc1C (stereo not given) | 6%[11.4 µM] | nt | 6% | 2% | -13%[11.4 µM] | 20µM*
S=C(S)O[C@@H]1C[C@@H]2C[C@H]1[C@@H]1CCC[C@H]21 | 25µM*! | nt | -14% | -13% | ? | ?
CN(C)[C@H]1C(=O)C(C(=O)NCN2CCCC2)=C(O)[C@]2(O)C(=O)C3=C(O)c4c(O)cccc4[C@@](C)(O)[C@H]3C[C@@H]12 | -18%[25.6 µM] | nt | -2%[25.7 µM] | 0%[25.5 µM] | ? | ?
O=C(CSc1nc2ccccc2c(=O)n1Cc1ccco1)NCc1ccco1 | -1% | >57 | 13% | -1% | -8% | -2%
COC(=O)c1[nH]c2cccc(OC)c2c1NC(=O)CCN1CCN(c2ccccc2F)CC1 | -5% | >57 | 1% | 0% | ? | 32µM*
Cc1nnc(NC(=O)C(C)Oc2ccc3c(C)cc(=O)oc3c2)s1 (stereo not given) | 2% | >57 | 22% | -1% | -11% | ?
COc1ccccc1-c1cc(C(=O)N2CCc3ccccc3C2)no1 | -15% | nt | -11% | -10% | -14% | -14%
CCOc1ccccc1NC(=O)C1CCCN(C(=O)NCc2ccccc2)C1 (stereo not given) | -8% | >57 | -16% | 5% | 17% | 1%
COC(=O)c1ccc(C(=O)OC)c(NC(=O)CCc2ccc(C)o2)c1 | 1% | >57 | -13% | 0% | 0% | -22%
COc1cc(SC)ccc1C(=O)Nc1ccc2c(c1)OCCO2 | -15% | nt | -21% | 1.3µM* | -5% | -8%
Oc1cc(O)c2c(c1)O[C@@H](c1ccc(O)c(O)c1)[C@H](O[C@@]1(c3cc(O)c(O)c(O)c3)Oc3cc(O)cc(O)c3[C@H](O)[C@@H]1O)C2 | 1µM* | nt | -15%[11.5 µM] | -4%[11.4 µM] | 0.63µM* | ?
O=C(O)CN(CC(=O)O)c1ccccc1 | 7%[11.4 µM] | nt | 14%[11.5 µM] | 1%[11.4 µM] | -3%[11.4 µM] | 6%[11.4 µM]
CN(C)c1nc(N2CCCCC2)nc(N2CCCCC2)n1 | -5% | nt | 1% | 1% | -5% | 1%
CC(C)C1=CC2=CCC3[C@@](C)(CCC[C@@]3(C)C(=O)O)C2CC1 (stereo not given in full) | ? | nt | -10% | nt | nt | ?
Cc1ccc(-c2cc(-c3cccc(F)c3)n[nH]2)c(O)c1 | nt | 11* | -13% | 13µM* | 4% | -23%
COc1ccc(-c2oc3ccccc3c(=O)c2O)cc1 | 1%[25.6 µM] | nt | -21% | nt | nt | 3.2µM*
